Only some compounds are listed: those with a hit (about 31% of all), similar ones and a draw of the others.
CYP2C9 activ – human CYP2C9 activators, primary screen, biochemical, luminescence; Cytochrome P450 2C9 (Homo sapiens), P11712; recombinant CYP2C9, luciferin-H conversion; active compounds read high; factor 1 = untreated enzyme, 0 = blocked; activation factor at 5 µM; 1.4% of 96,000 active; AID 1024, 2008;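 active = activation factor of 2 or more for CYP2C9 at a 5 µM dose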
Target sequence (P11712 whole entry, looked up): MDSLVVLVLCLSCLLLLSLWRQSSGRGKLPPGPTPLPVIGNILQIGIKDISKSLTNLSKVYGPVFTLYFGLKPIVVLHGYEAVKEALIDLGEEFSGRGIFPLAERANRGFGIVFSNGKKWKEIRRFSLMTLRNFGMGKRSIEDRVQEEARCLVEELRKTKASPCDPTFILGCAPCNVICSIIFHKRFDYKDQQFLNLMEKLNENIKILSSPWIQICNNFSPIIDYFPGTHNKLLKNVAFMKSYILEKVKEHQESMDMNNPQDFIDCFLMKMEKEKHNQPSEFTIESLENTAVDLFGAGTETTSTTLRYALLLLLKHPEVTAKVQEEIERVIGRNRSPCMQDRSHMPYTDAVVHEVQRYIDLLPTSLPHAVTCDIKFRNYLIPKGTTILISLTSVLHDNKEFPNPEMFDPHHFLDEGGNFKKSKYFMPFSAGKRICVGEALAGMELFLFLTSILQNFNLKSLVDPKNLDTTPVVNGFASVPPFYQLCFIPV
CYP2C19 inhib – blockers of cytochrome P450 2C19 activity – biochemical, luminescence, ADME assay, primary screen; P33261; CYP2C19 Supersomes, luciferin-H EGE luminescence, 30 min; inhibition, % at 5 µM; 21% of 96,000 active; AID 778, 2007;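 active = CYP2C19 inhibition above a set limit at 5 µM in the primary screen, cut at about 50% in these data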
CYP2C9 inhib – blockers of cytochrome P450 2C9 activity – biochemical, luminescence, ADME assay, primary screen. P11712. CYP2C9 Supersomes, luciferin-H conversion. inhibition, % at 5 µM. 20% of 96,000 active;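 active = blocking of liver enzyme CYP2C9 beyond about 50% at 5 µM, limit read from the data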
CYP2C19 act – human CYP2C19 activators, primary screen, biochemical, luminescence; recombinant CYP2C19, luciferin-H EGE luminescence; active compounds read high; 0 = fully inhibited enzyme, 1 = untreated enzyme; activation factor at 5 µM; 96,000 tested, under 10 active; Cytochrome P450 2C19 (Homo sapiens), P33261;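 active = activation factor of at least 2 at 5 µM in the primary screen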
Large screens that a line does not name were inactive.

CCN(CC)C(=O)C1CCCN(c2ccc([N+](=O)[O-])cc2/C=N/NC(=O)c2cccc(O)c2)C1 (stereo not given)	CYP2C19 inhib 89, CYP2C9 inhib 93
Cn1c(NCc2ccccc2)nc2c1c(=O)n(Cc1ccccc1)c(=O)n2C	none
CC(=O)C1=C(C)Nc2cc(C(F)(F)F)ccc2S1	CYP2C19 inhib 60
Cc1cc(C)c(S(=O)(=O)c2ccccc2)c(N(C)C)n1	CYP2C19 inhib 63.6
Oc1ccccc1CNCCCNCc1ccccc1O	none
CC1NC(=O)N(C)C2NC(=O)N(C)C(c3ccccc3)C12 (stereo not given)	none
CCCCCCC1CCC(c2nc(-c3ccncc3)no2)CC1 (stereo not given)	CYP2C19 inhib 89, CYP2C9 inhib 63
CCOC(=O)c1c(C)[nH]c(C(=O)CSc2nnnn2-c2ccc(C)cc2)c1C	CYP2C19 inhib 54
CC(C)(C)NC(=O)Cn1nnc(-c2ccc(Cl)cc2)n1	none
COC(=O)c1cccc(NC(=O)/C(=C\c2ccccc2)NC(=O)c2ccccc2Cl)c1	none
CN(C)S(=O)(=O)c1ccc(NC(=O)c2cccnc2)cc1	none
C=CCOc1c(Br)cc(C2NC(=O)NC(C)=C2C(C)=O)cc1OCC (stereo not given)	none
CC1CCCCN1c1nc(-c2ccncc2)nc2ccccc12 (stereo not given)	CYP2C19 inhib 91.1, CYP2C9 inhib 78.5
CCOC(=O)c1cc2sccc2n1CC(=O)Nc1ccc(OC)cc1	none
Cc1cccc(N(C(=O)Cn2nnc3ccccc32)C(C(=O)NCc2ccco2)c2ccncc2)c1 (stereo not given)	none
CCOC(=O)COc1ccc(S(=O)(=O)Nc2cccc(SC)c2)cc1	CYP2C19 inhib 88, CYP2C9 inhib 78
CC1=C2C(CCS2(=O)=O)CC2(C1)C(=O)OC(C)(C)OC2=O (stereo not given)	CYP2C19 inhib 82
O=C(c1ccccc1)C1CCc2occc2C1=O (stereo not given)	none
O=C(C1CCN(S(=O)(=O)c2ccc(Cl)cc2)CC1)N1CCOCC1	none
O=C(N1CCOCC1)N1CCCC(c2nc(-c3cccs3)no2)C1 (stereo not given)	none
CSC(=NNC(=O)c1ccc(O)cc1)SC	none
Cc1ccc(S(=O)(=O)NC(C)(C)CSc2nncn2C)cc1	none
O=C1NCC(c2ccccc2)C1C(=O)N/N=C\c1ccc(-c2ccc(Cl)c(Cl)c2)o1 (stereo not given)	CYP2C9 inhib 67.3
CCOC(=O)c1cccc(NC(=O)c2cc3sccc3n2C)c1	CYP2C19 inhib 96, CYP2C9 inhib 92
COc1cccc(N2CCN(C(=O)CN(c3ccc(C)cc3)S(=O)(=O)c3c(C)n[nH]c3C)CC2)c1	CYP2C19 inhib 58, CYP2C9 inhib 81
CN1C(=O)C2(c3ccccc31)N(C)CC(c1ccccn1)C21SC(=S)N(Cc2ccco2)C1=O (stereo not given)	none
COc1cc2c(cc1NC(=O)CC1SC(N3CCCC3)=NC1=O)oc1ccccc12 (stereo not given)	none
CCn1c(Cn2nnc(-c3ccccc3)n2)nnc1SCc1ccc(Cl)c(Cl)c1	none
CC(=O)NCN1CCN(CNC(C)=O)CC1	none
Cc1[nH]nc2c1-c1nc3ccccc3nc1C(C)(C)C2	CYP2C19 inhib 68
CC1CC(C)CN(CCCNC(=O)C2CCCN(c3nnc(N4CCCC4=O)s3)C2)C1 (stereo not given)	none
Cc1occc1C(=O)Nc1ccc2c(c1)OCO2	CYP2C19 inhib 54.1
O=c1c2ccccc2nc(-c2ccc(Br)cc2)n1Cc1ccccc1	CYP2C9 inhib 83
COc1ccc(C2=NOC(CN3C(=O)c4ccccc4S3(=O)=O)C2)cc1 (stereo not given)	CYP2C19 inhib 76.1, CYP2C9 inhib 89.2
CCCn1c(CNC(=O)Cc2ccccc2)nc2ccccc21	none
COc1ccc(CCn2nnnc2C(CC(C)C)N2CCN(c3ncccn3)CC2)cc1OC (stereo not given)	CYP2C9 inhib 76.0
C=CCN1C(=NC(=O)CCC(=O)O)SC2CS(=O)(=O)CC21 (stereo not given)	none
Brc1ccc2[nH]c3c(N4CCc5ccccc5C4)ncnc3c2c1	CYP2C9 inhib 92
CC(C)NS(=O)(=O)c1ccc(OCC(N)=O)c(Cl)c1	none
Cc1ccccc1-c1nnn(CC(=O)NCc2ccc3c(c2)OCO3)n1	CYP2C9 inhib 82
CC(C)N1CC=C2C(C#N)=C(N)C(C#N)(C#N)[C@H](c3ccoc3)[C@H]2C1	none
Nc1ccc(S(=O)(=O)c2ccc(Cl)cc2)cc1	CYP2C9 activ 3.7, CYP2C19 inhib 86
Cc1ccc(CNC(=O)CCS(=O)(=O)c2cccc3nonc23)cc1	none
O=C(CCN1C(=O)c2ccccc2C1=O)NC(=S)Nc1cccc(Cl)c1	none
Cc1nnc(NC(=O)C2CCCN(S(=O)(=O)c3ccccc3C(F)(F)F)C2)s1 (stereo not given)	CYP2C19 inhib 51.4, CYP2C9 inhib 62.0
Cc1ccccc1Cn1c(-c2cncs2)nc2ccccc21	CYP2C19 inhib 76
CCc1nnc(NC(=O)CSc2nnc(Cc3cccn3C)n2C)s1	none
CCOc1ccccc1NC(=O)CN(C)S(=O)(=O)c1ccc(OC)c(C)c1	CYP2C19 inhib 99
Cc1cc(OCCn2cc(/C(N)=N/O)c3ccccc32)ccc1Cl	none
COc1ccc(C(=O)n2ccc(C)n2)cc1Br	CYP2C19 inhib 57.0
O=C(CSc1nnnn1C1CCCC1)Nc1ccc2c(c1)OCO2	CYP2C9 inhib 55
CCN(CC)S(=O)(=O)c1cc(C(=O)Nc2ccc(Cl)cn2)ccc1C	CYP2C19 inhib 81, CYP2C9 inhib 80
CCOC(=O)CSC1=C(C#N)C(c2ccc(Cl)cc2)CC(=O)N1 (stereo not given)	CYP2C19 inhib 96, CYP2C9 inhib 98
Cc1ccc(CNC(=O)CCCOc2cc(=O)n(C)c3ccccc23)o1	none
NC(=O)Nc1ccc2c(c1)OCCO2	none
Cc1cccc(NC(=O)Cn2c(=O)oc3ccccc32)c1	CYP2C19 inhib 58
CN(c1nc(-c2ccccc2)cs1)C1CCS(=O)(=O)C1 (stereo not given)	CYP2C19 inhib 58
O=C(O)COc1cccc2ccccc12	none
COc1ccc(OC)c(S(=O)(=O)N2CCC(C(=O)Nc3cccc(C)c3)CC2)c1	CYP2C19 inhib 88.5
Cc1occc1C(=O)N1CCN(C(c2ccccc2)c2ccccc2)CC1	CYP2C9 inhib 52.7
Cc1cc(C(=O)NCc2cccnc2)cs1	none
CN(C(=O)c1ccccc1)c1nc2ccccc2s1	none
O=C1Nc2ccc(S(=O)(=O)N3CCOCC3)c3cccc1c23	CYP2C19 inhib 59.2
COC(=O)c1ccc(/C=N/N2CCN(Cc3ccccc3)CC2)cc1	none
CCOC(=O)c1c(-c2ccccc2)n(C)c2ccc(O)cc12	none
Cn1c(N2CCN(C(=O)Nc3ccc(C(F)(F)F)cc3)CC2)nc2ccccc21	none
CCCn1c(SCC(=O)Nc2ccccc2Oc2ccccc2)n[nH]c1=O	CYP2C19 inhib 81, CYP2C9 inhib 74

Bioassay records (PubChem)
